Source: PubChem BioAssay (NCI)
This is part of a sample that, as a whole, favours compounds with a hit. Of some 83,000 tested, about 20% had one in any assay.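 Plates (96-well) were seeded with cells, treated with compound at one concentration, and incubated for 48 hours before percent growth was determined.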 Unmarked numbers belong to inactive results. Activity calls are given as the source filed them.

These compounds were tested on NCI-H522 lung (assay: NCI-60 one-dose screen, 48 h (100 = growth as untreated, 0 = no growth, -100 = all killed)). Details: 10 µM.
Experimental: Growth inhibition of the NCI-H522 human Non-Small Cell Lung tumor cell line is measured as a screen for anti-cancer activity. Cells are grown in 96 well plates and exposed to the test compound for 48 hours. Compounds are tested at a single concentration, which is 10^-5 M for most compounds. The reported endpoint is percent growth (GI% or GIPRCNT), where numbers from 0 - 100% represent growth inhibition, and numbers from -100% - 0 represent cell death. For example, a value of 40 represents 60% growth inhibition. A value of 0 means no net growth occurred over the course of the experiment. A value of -40 indicates 40% of cells at the beginning of the experiment died by the end of the experiment. A value of -100 means all cells are dead at the end of the experiment.
NCI-60 Human Tumor Cell Lines Screen was performed using the standard one-dose NCI protocol, which is described in more detail at https://dtp.cancer.gov/discovery_development/nci-60/default.htm.
Compounds with GIPRCNT values below 10 were considered active. Activity score was based on GIPRCNT using the following formula: […]
Score is 0 for GIPRCNT values of 100 or above, 50 for GIPRCNT values of 0, and 100 for GIPRCNT values of -100.

Compound	growth
COc1ccc(-c2nc(-c3nc4ccc(OC)cc4[nH]3)cc3c2[nH]c2ccccc23)cc1	45.2%
O=C1/C(=C\c2cn(C(=O)c3ccc(Cl)cc3)c3ccccc23)c2ccccc2N1C(=O)c1ccc(Cl)cc1	6.02% (active)
O=C(Nc1nc2ccc(F)cc2s1)c1cc(-c2ccc(F)cc2)n2nc(-c3ccccc3)cc2n1	98.9%
O=C(O)CN1C(=O)c2cccc3cccc(c23)C1=O	94.1%
Nc1c(C(=O)Nc2cccc(Br)c2)sc2nc3c(cc12)C(O)CCC3 (stereo not given)	-4.01% (active)
CCOC(=O)N/N=C\C(C)=N\NC(=O)OCC	89.2%
CC(=O)O[C@]1(C)CC[C@H]2[C@H](CNCCc3ccc(Cl)cc3)C(=O)O[C@@H]2C2=C(C)C(=O)C[C@H]21	-33.4% (active)
COc1cc(-c2cc(C(=O)N3CCN(C(=O)c4ccccc4NCc4cccs4)CC3)nc3cc(-c4ccccc4)nn23)cc(OC)c1OC	18.6%
O=S(=O)(Nc1ccccn1)c1ccc(N=Nc2ccc(O)c3ncccc23)cc1	-21.6% (active)
Cc1ccc(C(=O)Nc2cccc(F)c2)cc1NC(=O)C1(c2ncnc3[nH]ccc23)CC1	61%
CCCCCCN1CCN(Cc2ccc(N(CC)CC)cc2)C(=O)C1=O	-7.64% (active)
COc1ccc(Nc2ncnc3c2c(SC)nn3-c2ccccc2)cc1	61.3%
COc1ccc(-c2cc(/C=C3\C(=O)Nc4ccc(OC)cc43)[nH]n2)cc1	11.1%
COc1ccc2c(c1)nc(N)c1c3cccnc3cn21	-2.48% (active)
O=C1OCC2=C1C(c1cccc(Cl)c1)c1cc3c(cc1N2CCO)OCCO3 (stereo not given)	-22.4% (active)
Cc1cc(N(CCCNc2ccnc3cc(Cl)ccc23)Cc2cccs2)nc(Cl)n1	35.6%
CSc1nc(=O)n(Cc2ccc(F)cc2)c(=O)n1Cc1ccc(C)cc1	110%
COc1cc(CNc2ccccc2C(=O)N2CCN(C(=O)c3cc(-c4cc(OC)c(OC)c(OC)c4)n4nc(-c5ccccc5)cc4n3)CC2)cc(OC)c1OC	7.02% (active)
N#Cc1cccc(OCc2nc(N)nc(N)c2-c2ccc(Cl)c(Cl)c2)c1	8.77% (active)
O=S(=O)(NCCCNc1nccc(-c2c(-c3ccc(F)cc3)nc3sccn23)n1)c1ccc(F)cc1	36.4%

Compound	growth
Nc1c(C(=O)Nc2ccccc2)sc2nc3c(cc12)C(O)CCC3 (stereo not given)	7.09% (active)
O=C(NN1C(=O)CSC1c1ccc(Cl)cc1)c1cccnc1 (stereo not given)	87.1%
O=C(c1cccs1)c1ccccc1Cc1ccccc1	100%
O=C(/C=C/c1cc2ccccc2[nH]c1=O)c1ccc2c(c1)OCO2	3.16% (active)
COc1ccc(-c2csc(NC(=O)CSc3nc(C)c(-c4ccccc4)n3Nc3ccccc3)n2)cc1	58.2%
COc1ccc(-c2nc3ncccn3c2-c2nnc(-c3ccsc3C)o2)cc1	53.6%
Cc1nc2c(c(=O)[nH]1)OCN(Cc1ccccc1)C2	111%
CC(C)N(CCNc1nc(C(Cl)(Cl)Cl)nc2cc(Cl)ccc12)C(C)C	-68.4% (active)
O=[N+]([O-])c1cccc(N=Cc2ccc3c(c2)OCO3)c1	89.8%
Clc1ccc(Sc2nc(NC3CC3)nc(Sc3ccc(Cl)cc3)n2)cc1	59.1%
Cn1c([N+](=O)[O-])cnc1/C=C1\Oc2cc(Cl)ccc2C1=O	-53.8% (active)
CCN(CC)CCSCCCNc1c2ccc(Cl)cc2nc2ccc(OC)cc12	-79.1% (active)
O=C1/C(=C\c2ccc(Br)cc2)CN(C(=O)c2ccccc2F)C/C1=C\c1ccc(Br)cc1	-1.44% (active)
COc1ccc(/C=C/C(=O)Nc2ccc(-c3nc4ccc(OC)cc4s3)cc2)cc1	91.2%
Cc1[nH]nc2c1C(c1cnn(C)c1)C(C#N)=C(N)O2 (stereo not given)	80.4%
O=C1NC(=O)c2ncccc21	171%
Cc1ccc(N=Nc2c(N)nc(N)[nH]c2=O)cc1C	92.1%
NC(=O)c1ccc(-c2cccc3c(=O)nc(N4CCOCC4)oc23)cc1	89.5%
COc1ccccc1CNCCN1C(=O)c2ccc3c4c(ccc(c24)C1=O)C(=O)N(CCNCc1ccccc1OC)C3=O	-83.4% (active)
CSc1cc(SC)ncn1	100%
